Measurements taken from the supplement of paper PMC3545927.
The other results are listed elsewhere or left out. The hit rate among all sequences tested is not known here.

Molecular target: furin, P09958
Assay: furin cleavage Z-score vs untreated control; higher = more cleavage, active = 3.5 or more, inactive = 1 or less, 8 variable residues between constant flanks
Procedure, shortened: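 To give the cleavage Z-score, log read counts were set against furin-free reactions, lowess-adjusted and scaled by median absolute deviation. These counts came from PCR adapter-tagged, sequenced DNA released when purified furin cut 8-mer peptides fused to a cDNA oligonucleotide and held on magnetic beads by their N-terminus. Digests were 0.01 ml, 1:10 enzyme:substrate, in 50 mM HEPES pH 7.5 with CaCl2 and NaCl, for 7.5, 15 or 30 min.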

Sequence of furin, P09958 (P09958 whole entry): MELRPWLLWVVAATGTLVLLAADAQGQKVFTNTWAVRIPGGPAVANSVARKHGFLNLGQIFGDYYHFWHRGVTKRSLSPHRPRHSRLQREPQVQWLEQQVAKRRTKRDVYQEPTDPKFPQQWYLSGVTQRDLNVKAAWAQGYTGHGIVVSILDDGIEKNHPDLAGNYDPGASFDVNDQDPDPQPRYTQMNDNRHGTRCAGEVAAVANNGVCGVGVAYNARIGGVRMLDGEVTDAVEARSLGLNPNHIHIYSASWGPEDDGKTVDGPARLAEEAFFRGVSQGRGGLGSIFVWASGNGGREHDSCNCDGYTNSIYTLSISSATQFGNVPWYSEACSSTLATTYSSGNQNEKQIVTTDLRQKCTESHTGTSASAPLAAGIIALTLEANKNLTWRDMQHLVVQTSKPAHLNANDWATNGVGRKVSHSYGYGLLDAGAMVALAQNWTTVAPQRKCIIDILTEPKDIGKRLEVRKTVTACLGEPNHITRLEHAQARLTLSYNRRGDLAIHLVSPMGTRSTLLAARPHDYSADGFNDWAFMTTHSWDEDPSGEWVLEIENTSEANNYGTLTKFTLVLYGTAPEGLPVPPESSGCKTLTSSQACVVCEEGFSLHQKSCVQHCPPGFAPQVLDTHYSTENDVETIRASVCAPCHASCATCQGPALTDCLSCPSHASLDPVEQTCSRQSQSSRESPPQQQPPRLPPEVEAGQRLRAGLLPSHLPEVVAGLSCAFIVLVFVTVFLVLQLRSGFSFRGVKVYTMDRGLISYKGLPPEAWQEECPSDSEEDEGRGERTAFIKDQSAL

Sequence	furin cleavage Z-score (7.5 min)	furin cleavage Z-score (15 min)	furin cleavage Z-score (30 min)
CAIVSTAAQTAGNASASA [HC691]	-1.17 (inactive)	-1.15 (inactive)	-1.22 (inactive)
CAVVCTSMSYAGNASASA [HC96]	1.17	-0.0848 (inactive)	0.455 (inactive)
CATTPESGSWAGNASASA [HC53]	-0.759 (inactive)	-0.574 (inactive)	-0.54 (inactive)
CASTPCSAHLAGNASASA [HC2477]	0.591 (inactive)	0.749 (inactive)	-1.42 (inactive)
CAEVVQSTWVAGNASASA [HC139]	-1.19 (inactive)	-0.568 (inactive)	-0.254 (inactive)
CAVDVQYLYGAGNASASA [HC509]	-0.528 (inactive)	0.269 (inactive)	0.219 (inactive)
CAHPTLVFDIAGNASASA [HC601]	-0.391 (inactive)	-1.13 (inactive)	-0.764 (inactive)
CARRRRSIQNAGNASASA [FS-3066]	7.74 (active)	10.2 (active)	7.21 (active)
CALVAEEDERAGNASASA [HC1290]	-0.68 (inactive)	-1.05 (inactive)	-0.546 (inactive)
CASGMFDSSVAGNASASA [HC915]	-1.55 (inactive)	-0.578 (inactive)	-0.341 (inactive)
CAESIRMKRYAGNASASA [FS-765]	10.4 (active)	10.9 (active)	9.17 (active)
CAESGRGKRYAGNASASA [FS-25]	2.19	4.19 (active)	6.23 (active)
CAGEMRKKRYAGNASASA [FS-780]	8.98 (active)	11.5 (active)	11.2 (active)
CAGEMEECSQAGNASASA [HC1796]	-0.269 (inactive)	1.03	0.391 (inactive)
CAEVPCHRTSAGNASASA [HC2398]	0.843 (inactive)	-0.111 (inactive)	1.35
CAWRRRQKRRAGNASASA [FS-898]	11.1 (active)	12.6 (active)	10.1 (active)
CARYDRQKRRAGNASASA [FS-866]	5.33 (active)	8.92 (active)	8.14 (active)
CAQRDRQKRRAGNASASA [FS-558]	8.63 (active)	9.96 (active)	8.51 (active)
CAVLIDILAGAGNASASA [HC1084]	-1.68 (inactive)	-0.0246 (inactive)	-1.35 (inactive)
CALDLPPIIQAGNASASA [HC1599]	0.239 (inactive)	-0.216 (inactive)	-0.33 (inactive)
CATTVCSGSWAGNASASA [HC1870]	-0.934 (inactive)	-0.656 (inactive)	-0.569 (inactive)
CATTICSGSWAGNASASA [HC1864]	-0.759 (inactive)	-0.615 (inactive)	-0.31 (inactive)

Sequence	furin cleavage Z-score (7.5 min)	furin cleavage Z-score (15 min)	furin cleavage Z-score (30 min)
CATTPCQGSWAGNASASA [HC79]	-0.663 (inactive)	0.917 (inactive)	-0.281 (inactive)
CAMECCSQHLAGNASASA [HC1720]	0.573 (inactive)	0.0768 (inactive)	0.728 (inactive)
CARRPRHAEQAGNASASA [FS-2781]	4.69 (active)	5.7 (active)	4 (active)
CARRPRGTMQAGNASASA [FS-1920]	4.44 (active)	4.25 (active)	6.42 (active)
CARSRRLAEQAGNASASA [FS-1933]	0.188 (inactive)	2.91	3.14
CARRPRLSDRAGNASASA [FS-3059]	-0.769 (inactive)	-0.45 (inactive)	-0.545 (inactive)
CARRPRDDDSAGNASASA [FS-3057]	-0.221 (inactive)	-0.299 (inactive)	-1.38 (inactive)
CAEEMEECSQAGNASASA [HC1792]	0.0451 (inactive)	-0.543 (inactive)	-0.411 (inactive)
CASTKVPAAYAGNASASA [HC779]	-0.328 (inactive)	-0.544 (inactive)	0.327 (inactive)
CAPGALVVGVAGNASASA [HC1105]	-0.0947 (inactive)	0.679 (inactive)	-0.0726 (inactive)
CARKARFGSEAGNASASA [FS-2958]	0.624 (inactive)	0.0236 (inactive)	1.04
CARKYRFHGGAGNASASA [FS-1734]	0.847 (inactive)	-1.27 (inactive)	-0.103 (inactive)
CARKARFIHDAGNASASA [FS-2421]	2.71	4.77 (active)	7.1 (active)
CARKAREVCDAGNASASA [FS-1900]	5.27 (active)	5.4 (active)	4.27 (active)
CARKYRSHHDAGNASASA [FS-2428]	1.45	4.06 (active)	3.48
CADSTVTESDAGNASASA [HC1483]	-0.354 (inactive)	0.495 (inactive)	0.157 (inactive)
CARKYRSNKGAGNASASA [FS-2703]	0.0213 (inactive)	0.138 (inactive)	1.58
CARKYREVFCAGNASASA [FS-2041]	0.9 (inactive)	2.75	2.7
CASTPCSADLAGNASASA [HC2551]	1.45	0.00667 (inactive)	2.02
CANYTFALWRAGNASASA [HC1199]	-0.0905 (inactive)	-0.132 (inactive)	1.34
CAAGVDAETHAGNASASA [HC350]	-0.719 (inactive)	-1.77 (inactive)	-1.18 (inactive)
